Measured values reported in the supplement of paper PMC6555819.

How the values were obtained:
Assay in all cases: PBM binding z-score (relative to random genomic background probes); higher = stronger binding; sequences stand for … in GC…GCGATTGACAGCGTAGAATGAAGG
[1] = tested on: PPARg:RXRa DBDmut IVT, anti-RXR (DBD mutation: RXRa K156A/R161A, NR concentration 270 nM, RXRa partner concentration 90 nM)
Outline: (§1)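 On custom Agilent 4×180K arrays, double-stranded probes with 34-nt variable regions carried direct-repeat seeds, single-nucleotide variants, half-site ablations or random human genomic background. Ligand-free nuclear receptor dimers were applied for 1 h, and binding was read with antibodies against each partner (one per run). Binding z-scores come from regression-normalized fluorescence, with the random background probes as reference.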

[2] = tested on: PPARg:RXRa IVT, anti-PPARg (NR concentration 270 nM, RXRa partner concentration 90 nM)
Outline: as §1

[3] = tested on: PPARg DBDmut:RXRa IVT, anti-PPARg (DBD mutation: PPARg1 K132A/R137A, NR concentration 270 nM, RXRa partner concentration 90 nM)
Outline: as §1

[4] = tested on: PPARg DBDmut IVT, anti-PPARg (DBD mutation: PPARg1 K132A/R137A, NR concentration 270 nM)
Outline: as §1

[5] = tested on: PPARg homodimer (NR concentration 180 nM)
Outline: as §1

[6] = tested on: PXR:RXRa (NR concentration 270 nM, RXRa partner concentration 90 nM)
Outline: as §1

[7] = tested on: PXR homodimer (NR concentration 270 nM)
Outline: as §1

[8] = tested on: RARa:RXR (NR concentration 270 nM, RXRa partner concentration 90 nM)
Outline: as §1

[9] = tested on: RARa homodimer (NR concentration 270 nM)
Outline: as §1

[10] = tested on: RARb:RXRa (NR concentration 270 nM, RXRa partner concentration 90 nM)
Outline: as §1

[11] = tested on: RARb homodimer (NR concentration 270 nM)
Outline: as §1

[12] = tested on: RARg:RXRa (NR concentration 270 nM, RXRa partner concentration 90 nM)
Outline: as §1

[13] = tested on: RARg homodimer (NR concentration 270 nM)
Outline: as §1

[14] = tested on: RXRa DBDmut IVT, anti-RXR (DBD mutation: RXRa K156A/R161A, NR concentration 90 nM)
Outline: as §1

[15] = tested on: RXRa homodimer (NR concentration 180 nM)
Outline: as §1

[16] = tested on: THRa:RXRa (NR concentration 90 nM, RXRa partner concentration 90 nM)
Outline: as §1

[17] = tested on: THRa homodimer (NR concentration 90 nM)
Outline: as §1

[18] = tested on: VDR:RXRa (NR concentration 270 nM, RXRa partner concentration 90 nM)
Outline: as §1

[19] = tested on: VDR homodimer (NR concentration 270 nM)
Outline: as §1

| Sequence | PBM binding z-score [1] | PBM binding z-score [2] | PBM binding z-score [3] | PBM binding z-score [4] | PBM binding z-score [5] | PBM binding z-score [6] | PBM binding z-score [7] | PBM binding z-score [8] | PBM binding z-score [9] | PBM binding z-score [10] | PBM binding z-score [11] | PBM binding z-score [12] | PBM binding z-score [13] | PBM binding z-score [14] | PBM binding z-score [15] | PBM binding z-score [16] | PBM binding z-score [17] | PBM binding z-score [18] | PBM binding z-score [19] |
| --- | --- | --- | --- | --- | --- | --- | --- | --- | --- | --- | --- | --- | --- | --- | --- | --- | --- | --- | --- |
| CGTCCAAGGTCAAAAGTCAGTGAAGAGATGACGG | 2.6 | 3.24 | 0.212 | -0.048 | 1.17 | 3.92 | 0.638 | 4.84 | 0.448 | 4.63 | 3.25 | 5.69 | 5.8 | 3.57 | 6.1 | 3.41 | 1.3 | 3.74 | 1.86 |
| AGTCAATGTTCATCTAGGTAACGTAAGATATGCT | 0.56 | 1.85 | 1.15 | 0.949 | -0.656 | -0.196 | 0.00127 | -0.13 | 0.181 | 0.152 | -0.0821 | 0.125 | 0.41 | 0.291 | 0.0893 | 0.616 | 0.345 | -0.275 | -0.282 |
| TCTCGGAGGACACGAAGGTCAGAGCATTCCAGAG | 1.39 | 1.39 | -0.898 | -1.01 | 0.93 | 1.74 | 0.89 | 1.61 | 0.282 | 3.07 | 3.61 | 3.22 | 4.02 | 0.583 | 1.97 | 2.87 | 0.91 | 2.31 | 1.04 |
| TTACCAAGGTGAGCTGAGTTCGTTGATCCAACTC | 1.27 | 1.51 | -0.265 | -0.637 | -0.679 | 5.28 | 2.22 | 0.594 | -0.779 | 1.04 | 0.421 | 0.2 | 0.307 | 0.458 | 0.157 | 2.71 | 0.173 | 4.86 | 3.63 |
| GCGACTGGGCCATCAGCAGGTTACCATAACTTAA | 2.78 | 2.04 | -0.993 | -1.45 | -0.551 | -0.569 | -0.71 | -0.295 | -0.835 | 0.195 | 0.461 | -0.0254 | 0.0324 | -0.654 | -0.151 | 0.132 | -0.441 | -0.599 | -0.661 |
| TCTTGTAGATCAACAGGCGGTTAAGAAAGATCGA | 1.91 | 0.45 | 0.508 | 0.822 | -0.291 | 0.038 | -0.259 | 0.363 | -0.0268 | -0.0147 | -0.586 | 0.0814 | -0.187 | 0.904 | 0.0872 | -0.136 | -0.273 | 0.345 | -0.602 |
| ATATTTAGGTTAGCTGGGGTCATTCAGACTAGGC | 5.87 | 4.88 | 2.64 | 2.22 | 3.24 | 6.14 | 5.08 | 5.14 | 3.11 | 3.21 | 3.93 | 4.05 | 3.26 | 2.19 | 5.09 | 5.1 | 4.01 | 6.03 | 6.12 |
| GCTAGTTGGTCAGTAAAAGGTCACTCACCGGTCG | 1.28 | 2.47 | -0.335 | 0.0493 | 3.31 | 4.53 | 0.779 | 5.19 | 1.56 | 4.12 | 5.26 | 5.05 | 4.43 | 0.781 | 4.21 | 3.31 | 1.47 | 3.51 | 1.36 |
| TCTCGAAGGACACGAAAGGTCAGAGCTCGACATC | 2.34 | 1.64 | 0.0703 | 0.551 | 1.75 | 3.79 | 0.247 | 4.04 | 0.683 | 4.23 | 4.81 | 4.59 | 4.73 | 1.37 | 4.17 | 3.39 | 0.878 | 3.06 | 0.702 |
| CCGACTGGGCCATAAGGTTACCATAAGCCAGCCC | 1.93 | 2.16 | -0.459 | -1.39 | 0.396 | 0.04 | -0.806 | 1.15 | -0.622 | 1.06 | 1.25 | 0.915 | 0.48 | -0.727 | 0.767 | 2 | 1.52 | 0.0236 | -0.224 |
| CCTACTGGGCCATTCAGAGGCCATTGATCATATG | 4.1 | 3.43 | -0.542 | -0.403 | 0.212 | -0.174 | -0.0574 | -0.153 | -0.498 | 0.712 | 0.918 | 0.62 | 0.424 | -0.152 | -0.147 | 0.255 | -0.212 | – | -0.0106 |
| CGTCAAAGTTCAACTAAGGTAGCGTAAAGCACGC | 0.387 | 1.51 | -0.0827 | 0.743 | 3.4 | 5.03 | 4.13 | 3.8 | 2.16 | 5.15 | 4.16 | 5.74 | 6.39 | 4.42 | 4.96 | 5.06 | 0.699 | 4.35 | 4.01 |
| CAAACTAGCTCAAGGTCAAAGTCGGTTTGTGCCA | 1.26 | 1.78 | -0.371 | -0.234 | 2.07 | 4.39 | 2.66 | 4.08 | 0.525 | 3.88 | 4.04 | 4.12 | 3.84 | 2.23 | 4.51 | 3.95 | 3.59 | 4.51 | 3.7 |
| ATACCAAAGTGATCGTGAGGTCGTTGATACTAAC | -0.498 | 0.345 | 0.693 | 0.857 | 0.565 | 1.86 | 1.59 | 1.59 | 0.386 | 0.514 | 1.13 | 0.445 | 0.273 | 1.02 | 0.855 | 2.76 | 2.01 | 2.02 | 3.16 |
| TCGAGTAGGGTACCAATGGGGCATTCAGCTTTCT | 1.51 | 1.1 | -1.19 | -0.695 | -0.571 | -0.333 | -0.807 | -0.262 | -1.44 | 0.103 | 0.23 | -0.106 | -0.439 | -0.161 | 0.0647 | -0.59 | -0.915 | -0.337 | -0.697 |
